Experimental data: PubChem BioAssay (NCATS)
Values joined by “and” are separate entries in the source; they are usually repeats but may differ in a detail not shown here. Equal values may be shown once. Inconclusive results are not listed. Active and inactive are the calls of the source. Unless noted, calls follow the shape of the dose curve; as a rule, active = well fitted curve in the direction sought with a large enough effect; inconclusive = small, poorly fitted or top-dose-only effect, or another doubt; inactive = no such curve, though single readings can be large; an effect the other way counts as inactive or inconclusive.

Legend:
[1] = Cell Viability - MRC5 (AID 434; calls by dose curve;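 also: potency is read from the fitted curve at half-maximal effect; cells exposed to compound for 40 hours at 37 °C; potency reflects cytotoxicity seen as loss of intracellular ATP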); settings: MRC5 lung fibroblast viability, qHTS
Summary of the method: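 qHTS cytotoxicity in human lung fibroblast MRC5 cells; 40 hr treatment, 37 °C; cellular ATP by luciferase luminescence; DMSO = 0%, 100 uM tamoxifen = 100% inhibition; Hill-fit AC50.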

[2] = Cell Viability - HUV-EC-C (AID 542); settings: HUV-EC-C endothelial cell viability, qHTS; series mostly up to 92.2 µM;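 also: cells exposed to compound for 40 hours; % is scaled to controls: 0 for no effect and ±100 for the full control effect; nearly all actives have a fitted effect of over 35% in size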
Summary of the method: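 Decrease in cellular ATP, quantified by luciferase luminescence, reflects toxicity in normal human vascular endothelial HUV-EC-C cells given compound for 40 hr in complete culture medium. Values are AC50s from concentration-response curves.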

[3] = Cellular Toxicity (caspase-3) HepG2 (AID 654); settings: HepG2 caspase-3 activation, luminescence; series mostly up to 92.2 µM;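 also: cells exposed to compound for 16 hours before reading; 0% = DMSO alone and 100% = caspase signal from 100 µM tamoxifen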
Summary of the method: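 qHTS, HepG2, 1500 cells/well, complete medium; cpd 16 h 37 °C; Caspase-Glo 3/7, 20 min RT; lum. Norm: DMSO vs 100 uM tamoxifen; AC50 Hill fit.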

[4] = Cellular Toxicity (caspase-3) HUV-EC-C (AID 656); settings: HUV-EC-C cells, caspase-3 activation (apoptosis); series mostly up to 92.2 µM
Summary of the method: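 HUV-EC-C endothelial cells, 1000/well, were pre-incubated 5 hr at 37°C, then exposed to compounds for 16 hr at 37°C. Caspase-Glo 3/7 luminescence was read after 20 min at room temperature. AC50 came from Hill fits, normalized to DMSO and 100 uM tamoxifen.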

[5] = Cellular Toxicity (caspase-3) SHSY5Y (AID 657); settings: SH-SY5Y caspase-3 activation; series mostly up to 91.7 µM
Summary of the method: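 SH-SY5Y human neuroblastoma cells (1500/well) were treated with compounds for 16 h at 37 °C, then Caspase-Glo 3/7 luminescence was read after 1 h at room temperature. Data normalized to DMSO and 10 uM staurosporine; AC50 from Hill fits.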

[6] = Cellular Toxicity (caspase-3) BJ (AID 658); settings: BJ fibroblasts, luminescence; Potency: caspase-3 activation; series mostly up to 91.7 µM
Summary of the method: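 Readout: Caspase-Glo 3/7 luminescence increase in BJ cells after 16 hr treatment at 37 °C. Staurosporine and tamoxifen served as positive controls; AC50 values came from Hill modelling of data normalized to DMSO and 10 uM staurosporine.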

[7] = Cellular Toxicity (caspase-3) MRC-5 (AID 659); settings: MRC-5 cells, luminescence, normalized: DMSO 0%, 10 µM staurosporine 100%; series mostly up to 91.7 µM
Summary of the method: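 Concentration-dependent caspase 3/7 activation is measured in human normal lung fibroblasts (MRC-5) following 16-hour treatment. AC50 values come from standard Hill-equation modeling of luminescence normalized to DMSO and 10 uM staurosporine.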

[8] = Cellular Toxicity (caspase-3) Mesangial (AID 660); settings: mesangial cells, normalized: DMSO 0%, 100 µM tamoxifen 100%; series mostly up to 91.7 µM;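 also: combined caspase 3 and 7 activity read by Caspase-Glo luminescence; cells exposed to compound for 16 h before the caspase read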
Summary of the method: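 Concentration-response qHTS: compound-induced rise in caspase 3/7 luminescence in human mesangial cells after 16 h, normalized to DMSO and 100 uM tamoxifen controls.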

[9] = Cellular Toxicity (caspase-3) H-4-II-E (AID 663); settings: H-4-II-E rat hepatoma; Potency: caspase-3 activation; series mostly up to 92.2 µM;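 also: cells exposed to compound for 16 hr before readout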
Summary of the method: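 Apoptosis induction is scored as increased luminescence from caspase 3/7 substrate cleavage in rat hepatoma H-4-II-E cells exposed to compound for 16 hr. Activity is scaled between DMSO and 100 uM tamoxifen.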

[10] = Cellular Toxicity (caspase-3) Hek293 (AID 664); settings: HEK293 caspase-3 activation, DMSO = 0%, 100 µM tamoxifen = 100%; at 92.2 µM (top of the series);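 also: cells exposed to compound for 16 h at 37 °C before readout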
Summary of the method: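 Activation of caspase-3/7 is measured as increased luminescence from cleaved peptide-aminoluciferin substrate in HEK293 cells treated 16 hours at 37 °C. AC50 values come from Hill-equation fits of concentration-response data.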

[11] = Cellular Toxicity (caspase-3) N2a (AID 665); settings: N2a cells, luminescence, normalized: DMSO 0%, 10 µM staurosporine 100%; series mostly up to 92.2 µM;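 also: compound exposure lasted 16 h at 37 °C before readout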
Summary of the method: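 Plated mouse neuroblastoma N2a cells received titrated compounds for 16 h in complete medium. Caspase activity was then detected with a peptide-aminoluciferin luminescent reagent.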

[12] = Cellular Toxicity (caspase-3) NIH 3T3 (AID 666); settings: NIH 3T3 caspase-3 activation, apoptosis/toxicity, 0% DMSO, 100% is 100 µM tamoxifen; series mostly up to 92.2 µM;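 also: caspase signal read after 16 h compound exposure; 0% = DMSO basal and 100% = 100 µM tamoxifen stimulation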
Summary of the method: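 Concentration-response qHTS in NIH 3T3 mouse fibroblasts scores caspase-3/7 activation as rising luminescence after 16 hr compound exposure. Signals are scaled between DMSO-only and 100 uM tamoxifen.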

[13] = Cellular Toxicity (caspase-3) Renal Proximal Tubule (AID 667); settings: renal proximal tubule cells, primary cells freshly taken from rat; Potency: caspase-3 activation; series mostly up to 91.7 µM;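 also: cells exposed to compound for 16 hours at 37 °C before detection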
Summary of the method: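 Primary rat proximal tubule cells, 1000/well, 5 h plating at 37 °C, then compound 16 h at 37 °C. Caspase-Glo 3/7 reagent, 1 h RT, luminescence. Normalized to DMSO (basal) and 10 uM staurosporine (100%); Hill-fit AC50.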

[14] = MultiTox-Fluor Cytotoxicity Assay - LYMP1-003 - Live Cells (AID 962); settings: LYMP1-003 lymphoblastoid cells, MultiTox-Fluor live-cell protease fluorescence; series mostly up to 92.2 µM;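 also: 0% = DMSO only and full loss = 92 µM tetraoctylammonium bromide; cytotoxic hits lower the live-cell protease signal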
Summary of the method: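 Cells plated at 2500 per well and incubated 5 hr; compounds added and incubated 16 hr at 37 C; MultiTox-Fluor reagent added for 60 min at room temperature; fluorescence of liberated AFC measured at 405/510 nm.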

[15] = Cell Viability - LYMP2-003 (AID 965); settings: LYMP2-003 lymphoblastoid cell viability; series mostly up to 92.2 µM;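 also: cells exposed to compounds for 24 h before reading; 0% = DMSO only and full effect = 92 µM tetraoctylammonium bromide; nearly all actives have a fitted effect of over 50% in size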
Summary of the method: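 Human lymphoblastoid cells (2500/well) were pre-incubated 5 hr at 37 C, then exposed to compounds over a concentration range for 24 hr at 37 C. Intracellular ATP was read by CellTiter-Glo luminescence; AC50 came from Hill-equation fits.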

[16] = qHTS Assay for Identification of Small Molecule Inducers of Hypoxia Response (AID 2120; active = well fitted curve in the direction sought with a large enough effect in the signal ratio, with a control signal flat, not every such curve was filed as active; the % refers to the signal ratio; also: 0% is about no effect); settings: hypoxia response reporter cells, beta-lactamase ratio readout; series mostly up to 104 µM
Summary of the method: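 Induction of beta-lactamase reporter activity was measured in CellSensor HRE-bla ME-180 cells after 17 h compound treatment at 37 degrees C, using CCF4 substrate and the 460nm/530nm emission ratio to derive AC50 values.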

[17] = biological target: Peroxisome proliferator-activated receptor alpha (Homo sapiens) (UniProt Q07869); experiment: qHTS assay for small molecule agonists of the peroxisome proliferator-activated receptor alpha (PPARalpha) signaling pathway (AID 651778); settings: PathHunter PPARalpha complementation, chemiluminescence, 6 h; max response: active compounds read high; also: % of control where 0% means no effect
Summary of the method: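 Chemiluminescence from complemented enzyme reported PPARalpha activation in cells after 6 hr of compound treatment at 37 C. The detection reagent was incubated for 60 min at room temperature, and compounds were scored as agonists.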

[18] = qHTS assay for small molecule agonists of the antioxidant response element (ARE) signaling pathway measured by Nrf2-dependant transcriptional activity - cell viability counter screen (AID 720653; active = well fitted curve in the direction sought with a large enough effect in the repeat runs; an effect the other way counts as inactive or inconclusive; also: % is scaled to controls: 0 for no effect and ±100 for the full control effect); settings: ARE-bla HepG2 viability, CellTiter-Glo ATP luminescence, 16 h; max response: active compounds read low
Summary of the method: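 Cytotoxicity counter screen: intracellular ATP quantified by CellTiter-Glo luminescence in the same ARE-bla HepG2 plates, after 16 h compound exposure and a 2 h beta-lactamase substrate step.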

[19] = qHTS assay for cell viability of HEK293 cells (AID 743288); settings: ATP luminescence (CellTiter-Glo), 18 h; max response: active compounds read low; also: % is scaled to controls: 0 for no effect and ±100 for the full control effect; nearly all actives have a fitted effect of over 50% in size
Summary of the method: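 Parental HEK293 cells were seeded at 2,000 cells/well, rested at least 5 h at 37 C, then exposed to compounds in DMSO for 18 h at 37 C. Viability was read as ATP-dependent luciferase luminescence after 30 min at room temperature.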

[20] = qHTS assay for cell viability of the p53RE-bla HCT-116 cell line (AID 743292); settings: p53RE-bla HCT-116 viability, ATP luminescence, 16 h; series mostly up to 95 µM; also: % is scaled to controls: 0 for no effect and ±100 for the full control effect; nearly all actives have a fitted effect of over 55% in size
Summary of the method: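 Viability of compound-treated p53RE-bla HCT-116 cells is taken from ATP-dependent luciferase luminescence. Treatment lasts 16 h at 37 C after a 5 h settling period; detection follows 30 min at room temperature.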

Sequence of Peroxisome proliferator-activated receptor alpha (Homo sapiens) (Q07869 whole entry, looked up): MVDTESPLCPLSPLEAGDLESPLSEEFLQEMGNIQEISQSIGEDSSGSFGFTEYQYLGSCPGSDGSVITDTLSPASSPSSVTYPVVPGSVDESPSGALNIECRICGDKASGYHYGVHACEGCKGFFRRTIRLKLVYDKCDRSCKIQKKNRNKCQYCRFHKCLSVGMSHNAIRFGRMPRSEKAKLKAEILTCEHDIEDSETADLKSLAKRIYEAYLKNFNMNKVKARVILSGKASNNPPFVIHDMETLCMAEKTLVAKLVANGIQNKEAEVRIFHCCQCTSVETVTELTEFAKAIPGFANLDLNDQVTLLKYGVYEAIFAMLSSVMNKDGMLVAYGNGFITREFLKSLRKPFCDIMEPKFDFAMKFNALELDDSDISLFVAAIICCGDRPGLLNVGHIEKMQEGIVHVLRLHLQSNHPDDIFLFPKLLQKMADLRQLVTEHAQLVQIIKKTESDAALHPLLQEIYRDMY

OCC(CBr)(CBr)CBr
inactive: Potency [1] > 92 µM | Potency [2] | Potency [3] | Potency [4] | Potency [5] | Potency [6] | outcome [7] | outcome [8] | Potency [9] | caspase-3 activation [10] 0.713% | outcome [11] | outcome [12] | Potency [13] | Potency [14] | Potency [15] | Potency [16] | max response [17] 1.63% | max response [18] -12.4% | max response [19] -19.9% | Potency [20]

CCCCC(CC)COC(=O)COc1ccc(Cl)cc1Cl (stereo not given)
inactive: Potency [1] > 92 µM | Potency [2] | Potency [3] | Potency [4] | Potency [5] | Potency [6] | outcome [7] | outcome [8] | Potency [9] | caspase-3 activation [10] 1.58% | outcome [11] | outcome [12] | Potency [13] | Potency [14] | Potency [15] | Potency [16] | max response [17] -1.4% and -1.03% | max response [18] -8.61% and -1.82% | max response [19] -3.29% and 2.38% | Potency [20]

COc1ccc(C)cc1N
inactive: Potency [1] > 92 µM | Potency [2] | Potency [3] | Potency [4] | Potency [5] | Potency [6] | outcome [7] | outcome [8] | Potency [9] | caspase-3 activation [10] 0.602% | outcome [11] | outcome [12] | Potency [13] | Potency [14] | Potency [15] | Potency [16] | max response [17] -6.24% | max response [18] -10.4% | max response [19] -15% | Potency [20]

Oc1c(Cl)cc(Cl)c(Cl)c1Cl
inactive: Potency [1] > 92 µM | Potency [2] | Potency [3] | Potency [4] | Potency [5] | Potency [6] | outcome [7] | outcome [8] | Potency [9] | caspase-3 activation [10] 1.49% | outcome [11] | outcome [12] | Potency [13] | Potency [14] | Potency [15] | Potency [16] | max response [17] 4.27% | max response [18] -1.59% and 6.5% | max response [19] -22.8% and -1.71% | Potency [20]

CN(C)c1ccc(Cc2ccc(N(C)C)cc2)cc1
inactive: Potency [1] > 92 µM | Potency [2] | Potency [3] | Potency [4] | Potency [5] | Potency [6] | outcome [7] | outcome [8] | Potency [9] | caspase-3 activation [10] 2.63% | outcome [11] | outcome [12] | Potency [13] | Potency [14] | Potency [15] | Potency [16] | max response [17] 1.98% and -1.9% | max response [18] -17.1% and 8.5% | max response [19] -15.2% and -24.3% | Potency [20]

C/C(Cl)=C/CCl
inactive: Potency [1] > 92 µM | Potency [2] | Potency [3] | Potency [4] | Potency [5] | Potency [6] | outcome [7] | outcome [8] | Potency [9] | caspase-3 activation [10] -0.884% | outcome [11] | outcome [12] | Potency [13] | Potency [14] | Potency [15] | Potency [16] | max response [17] -4.68% | max response [18] 5.48% | max response [19] -11.4% | Potency [20]

Cc1ccc(C(=O)O)cc1[N+](=O)[O-]
inactive: Potency [1] > 92 µM | Potency [2] | Potency [3] | Potency [4] | Potency [5] | Potency [6] | outcome [7] | outcome [8] | Potency [9] | caspase-3 activation [10] -1.69% | outcome [11] | outcome [12] | Potency [13] | Potency [14] | Potency [15] | Potency [16] | max response [17] -2.73% | max response [18] -1.34% | max response [19] 1.99% | Potency [20]

c1ccc(COCc2ccccc2)cc1
inactive: Potency [1] > 92 µM | Potency [2] | Potency [3] | Potency [4] | Potency [5] | Potency [6] | outcome [7] | outcome [8] | Potency [9] | caspase-3 activation [10] 2.76% | outcome [11] | outcome [12] | Potency [13] | Potency [14] | Potency [15] | Potency [16] | max response [17] -3.88% | max response [18] 3.34% | max response [19] 0.589% | Potency [20]

CCCCCCCCC1CO1 (stereo not given)
inactive: Potency [1] > 92 µM | Potency [2] | Potency [3] | Potency [4] | Potency [5] | Potency [6] | outcome [7] | outcome [8] | Potency [9] | caspase-3 activation [10] 0.315% | outcome [11] | outcome [12] | Potency [13] | Potency [14] | Potency [15] | Potency [16] | max response [17] -3.27% | max response [18] 14.9% | max response [19] 4.27% | Potency [20]

Cc1ccc(N)cc1[N+](=O)[O-]
inactive: Potency [1] > 92 µM | Potency [2] | Potency [3] | Potency [4] | Potency [5] | Potency [6] | outcome [7] | outcome [8] | Potency [9] | caspase-3 activation [10] -1.57% | outcome [11] | outcome [12] | Potency [13] | Potency [14] | Potency [15] | Potency [16] | max response [17] -0.223% | max response [18] -10.7% | max response [19] 4.69% | Potency [20]

Cc1c(N)cccc1Cl
inactive: Potency [1] > 92 µM | Potency [2] | Potency [3] | Potency [4] | Potency [5] | Potency [6] | outcome [7] | outcome [8] | Potency [9] | caspase-3 activation [10] 0.378% | outcome [11] | outcome [12] | Potency [13] | Potency [14] | Potency [15] | Potency [16] | max response [17] -2.61% | max response [18] -6.28% | max response [19] 0.674% | Potency [20]
